Reference: PubChem BioAssay (NCI)
This is part of a sample that, as a whole, favours compounds with a hit. Of some 83,000 tested, about 20% had one in any assay.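 For each line, cells grew in 96-well plates with the test compound present at a single concentration for 48 hours.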 A number with no mark means an inactive call. Active and inactive are the calls of the source. Rule for the calls: active = growth percent below 10; inactive = the rest.

How the values were obtained:
Assay in all cases: NCI-60 one-dose screen, 48 h (100 = growth as untreated, 0 = no growth, -100 = all killed)
SR leukemia = conditions: 10 µM unless noted
RPMI-8226 leukemia = conditions: 10 µM unless noted
OVCAR-8 ovarian = conditions: 10 µM unless noted
OVCAR-5 ovarian = conditions: 10 µM unless noted
OVCAR-4 ovarian = conditions: 10 µM unless noted
SK-OV-3 ovarian = conditions: 10 µM unless noted
IGROV1 ovarian = conditions: 10 µM unless noted
OVCAR-3 ovarian = conditions: 10 µM unless noted
NCI/ADR-RES ovarian = conditions: 10 µM unless noted
T-47D breast = conditions: 10 µM unless noted
BT-549 breast = conditions: 10 µM unless noted
MDA-MB-435 melanoma = conditions: 10 µM unless noted
SW-620 colon = conditions: 10 µM unless noted
MCF7 breast = conditions: 10 µM unless noted
HCT-116 colon = conditions: 10 µM unless noted
HCC-2998 colon = conditions: 10 µM
KM12 colon = conditions: 10 µM unless noted

Row | Compound | growth (SR leukemia) | growth (RPMI-8226 leukemia) [%] | growth (OVCAR-8 ovarian) | growth (OVCAR-5 ovarian) | growth (OVCAR-4 ovarian) | growth (SK-OV-3 ovarian) | growth (IGROV1 ovarian) | growth (OVCAR-3 ovarian) | growth (NCI/ADR-RES ovarian) | growth (T-47D breast) | growth (BT-549 breast) | growth (MDA-MB-435 melanoma) | growth (SW-620 colon) | growth (MCF7 breast) | growth (HCT-116 colon) | growth (HCC-2998 colon) | growth (KM12 colon)
1 | Nc1nc(N)c2nc(-c3cccc(O)c3)c(-c3cccc(O)c3)nc2n1 | 82% | 83.5 | 77.2% | 78.1% | 93.8% | 52.8% | 42.1% | 57.4% | 89.5% | 2.15% (active) | 47.8% | 97.4% | 90.8% | 70.1% | 77.9% | 94.6% | 90.6%
2 | O=C(O)c1ccc2c(c1)nc(Nc1cccc(Cl)c1)c1ccncc12 | -11.3% (active) | 10.6 | 5.65% (active) | 10.6% | -2.42% (active) | -27.1% (active) | -22.2% (active) | 2.03% (active) | 5.81% (active) | -22.1% (active) | -5.65% (active) | 5.4% (active) | 6.63% (active) | 5.91% (active) | 3.79% (active) | 15.1% | 11.5%
3 | Cn1cnc(-c2cc3nccc(Oc4ccc(NC(=S)NC(=O)Cc5ccccc5)cc4F)c3s2)c1 | 69.3% | 54.9 | 75.9% | 111% | 86.7% | 82.6% | 95.4% | 80.5% | 96% | 65.8% | 77.3% | 93.2% | 76.7% | 79.5% | 78.8% | 104% | 21.8%
4 | CC[C@H](CO)Nc1nc(NCc2ccccc2)c2ncn(C(C)C)c2n1 | 7.1% (active) | 85.5 | 63.8% | 50.9% | 73.2% | 102% | 49% | 65.2% | 71.4% | 48.4% | 78.1% | 83.6% | 69.3% | 31.5% | 30.1% | 74.5% | 47.6%
5 | S=C(NCc1ccc2c(c1)OCO2)N1CCN(c2ncnc3c2oc2ccccc23)CC1 | 14.8% | 21.3 | 24.8% | 62.1% | 14.1% | 35.6% | 33.4% | 30.9% | 28.3% | 1.12% (active) | 32.3% | 19.3% | 40.9% | 18.7% | 34.3% | 57.4% | 45.2%
6 | CN(C[C@@H]1COCCO1)S(=O)(=O)Nc1ccc2ccc3ncc(-c4cnn(C)c4)cc3c(=O)c2c1 | 13.1% | 38.5 | 31.3% | 55.2% | 38.2% | 1.71% (active) | 11.5% | 55.4% | 52.1% | 15.9% | 28.1% | 44.7% | 37% | 36.3% | 24.1% | 74.1% | 10.2%
7 | C=CC(=O)N1CCC[C@@H](n2nc(-c3ccc(Oc4ccccc4)cc3)c3c(N)ncnc32)C1 | 50.3% | 42.1 | 40.1% | 81.7% | 60.6% | -2.8% (active) | 7.56% (active) | 66.3% | 46.4% | 0.0664% (active) | 34.6% | 59.6% | 95.2% | 52.6% | 59.8% | 103% | 53.6%
8 | CCc1cc2c(cc1N1CCC(N3CCOCC3)CC1)C(C)(C)c1[nH]c3cc(C#N)ccc3c1C2=O | -3.84% (active) | 15.7 | -11.3% (active) | -8.72% (active) | -50.9% (active) | -22.5% (active) | -41.6% (active) | 4.44% (active) | -1.18% (active) | -26.7% (active) | -19.3% (active) | 5.08% (active) | 2.54% (active) | 13.8% | -7.97% (active) | 5.22% (active) | 4.1% (active)
9 | COc1cc2nccc(Oc3ccc(NC(=O)C4(C(=O)Nc5ccc(F)cc5)CC4)cc3)c2cc1OC | 0.0186% (active) | 26.4 | 19.8% | 9.6% (active) | 26.3% | -15.1% (active) | -15.9% (active) | 41.2% | 13.8% | -14% (active) | 32.8% | 8.75% (active) | -27.3% (active) | 15.6% | 1.99% (active) | 30.5% | 7.5% (active)
10 | C=CCN(/C=C1/C(=O)O[C@H](COC)[C@@]2(C)C1=C(O)C(=O)C1=C2[C@H](OC(C)=O)C[C@]2(C)C(=O)CC[C@@H]12)CC=C | 0.113% (active) | 35.2 | 29.4% | 20.5% | 30.6% | -19.6% (active) | -1.93% (active) | 21% | 35.4% | -10.6% (active) | -7.68% (active) | 21.4% | 39.8% | 11.8% | 14.6% | -20.4% (active) | 22.4%
11 | COc1cc(N2CCC(N3CCN(C)CC3)CC2)ccc1Nc1ncnc(Nc2ccccc2S(=O)(=O)C(C)C)n1 | 12.7% | 101 | 99.3% | 98.3% | 113% | 87.4% | 103% | 105% | 109% | 74.7% | 104% | 108% | 100% | 88.6% | 88.2% | 97.3% | 109%
12 | O=C1C=CC2(NN=C(c3ccccc3)N2c2ccccc2)c2cccc(O)c21 (centres undefined) | 38.5% | 65.5 | 62.2% | 39.9% | 40.8% | 91.2% | 53.8% | 11.3% | 42.2% | 78.8% | 41.1% | -92.4% (active) | 34.9% | 35.4% | 18.1% | 54.2% | 47.3%
13 | CN1[C@@H]2CC[C@H]1/C(=C\c1ccccc1)C1=C2[C@@H](c2ccccc2)C(C#N)=C(N)O1 | 61.8% | 55.5 | 84.3% | 84.9% | 73.9% | 84.4% | 93.8% | 97.2% | 90.2% | 58.6% | 67% | 98.5% | 98.2% | 85.2% | 49.9% | 87.7% | 85.3%
14 | Clc1ccc(Nc2nccc(Nc3ccc4[nH]ncc4c3)n2)cc1 | 2.66% (active) | 18.3 | 22.1% | 64.9% | 49.3% | 88.4% | 46.9% | 52.1% | 38.9% | 30.1% | 53% | 55.8% | 33% | 25% | 39.4% | 94.3% | 9.06% (active)
15 | CC12O[C@H](C[C@@H](OC(=O)CCC(=O)O)[C@H]1O)n1c3ccccc3c3c4c(c5c6ccccc6n2c5c31)C(=O)NC4=O | 0.804% (active) | 58.7 | 37.7% | 69.3% | 68% | -8.63% (active) | 20.4% | 27.9% | 58.7% | 35.8% | -1.04% (active) | 8.34% (active) | 36.2% | 19.2% | 35.6% | 41.3% | 15.4%
16 | Cc1nc2ccc(-n3ncc(C(=O)c4cc5ccccc5[nH]4)c3N)cc2[nH]1 | 14.6% | 45.2 | 41.9% | 65.9% | 71.1% | 49.6% | 37.2% | 63.2% | 66% | 34.9% | 54% | 62.8% | 43.7% | 44.2% | 27.1% | 68.8% | 17.3%
17 | CO[C@H]1C[C@@H]2CC[C@@H](C)[C@@](O)(O2)C(=O)C(=O)N2CCCC[C@H]2C(=O)O[C@H]([C@H](C)C[C@@H]2CC[C@@H](OCCO)[C@H](OC)C2)CC(=O)[C@H](C)/C=C(\C)[C@@H](O)[C@H](OC)C(=O)[C@H](C)C[C@H](C)\C=C/C=C/C=C/1C | 11.3% | 35.6 | 40.9% | 50.8% | 26.8% | 35% | 16.3% | 63.4% | 57.7% | 7.51% (active) | 42.3% | 56.4% | 53.7% | 35.8% | 64.3% | 66% | 55.3%
